From PubChem BioAssay
DT40 TDP1 CPT: qHTS for Inhibitors of human tyrosyl-DNA phosphodiesterase 1 (TDP1): qHTS in cells in presence of CPT; chicken DT40 Tdp1-/-;hTDP1 cells + 20 nM CPT, ATP luminescence, 48 h; Potency, µM (doses to about 46.2 µM), inactives show at the highest dose activity change, negative = growth inhibition, usual class: inhibitors; 12% of 420,000 active; note: potency is the fitted concentration of half-maximal effect; nearly all actives have a fitted effect of over 55% in size
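Chicken DT40 Tdp1-/- cells stably complemented with human TDP1 were seeded at 400 cells/well in medium containing 20 nM camptothecin, exposed to pin-transferred compounds, and grown at 37 °C for at least 48 hr. Viability was read as ATP luminescence.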
HT1080 IDH1KD tx: qHTS for induction of synthetic lethality in tumor cells producing 2HG: qHTS for the HT-1080-IDH1KD cell line | Potency, µM (doses to about 46.1 µM), for the others: top-dose activity, negative = toxicity, usual class: cytotoxic | 2% of 360,000 active | HT-1080 IDH1 knockdown viability, ATP luminescence, 48 h;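 note: potency is the fitted concentration of half-maximal effect; 0% = DMSO wells and -100% = cell-free medium wells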
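Using the IDH1-knockdown HT-1080 line run in the same batch and compound series as the NT line, viability after 48 h at 37 °C was determined by CellTiter-Glo luminescence and expressed as % activity.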
TDP1 cell noCPT: qHTS for Inhibitors of human tyrosyl-DNA phosphodiesterase 1 (TDP1): qHTS in cells in absence of CPT | DT40 Tdp1-/- hTDP1 cells, no CPT, ATP luminescence, 48 h | 15% of 420,000 active | Potency, µM (titrated, usually from 46.2 µM), without a hit: at the top dose activity change, negative = growth inhibition, usual class: inhibitors; note: potency is the fitted concentration of half-maximal effect; nearly all actives have a fitted effect of over 55% in size
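Growth of hTDP1-complemented DT40 Tdp1-knockout cells is measured by ATP luminescence after at least 48 hr compound exposure at 37 °C, with DMSO substituting for the 20 nM CPT used in the parallel screen.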
IL1B secr inh: qHTS for Inhibitors of Inflammasome Signaling: IL-1-beta AlphaLISA Primary Screen. activity change, % at 57.5 µM. THP-1 LPS/ATP IL-1B secretion, AlphaLISA, 16 h; active compounds read low. 4.7% of 360,000 active; in the data active = activity change below about -50%; inconclusive = mostly about -30% to -49%
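Secreted IL-1B measured by AlphaLISA bead assay after 16 h compound exposure of THP-1 cells; compounds (final up to 57.5 uM) added 1 h before LPS (250 ng/mL) and ATP (1.25 mM) stimulation; lower signal means less secretion.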
HT1080NT lethal: qHTS for induction of synthetic lethality in tumor cells producing 2HG: qHTS for the HT-1080-NT fibrosarcoma cell line; HT-1080-NT fibrosarcoma viability, CellTiter-Glo ATP luminescence, 48 h; Potency, µM (doses to about 46.1 µM), inactives show top-dose activity, negative = less viability, usual class: cytotoxic; 1.6% of 360,000 active; AID 686970, 2013;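 note: NT is the 2HG producing partner of a matched IDH1 knockdown line; potency is the fitted concentration of half-maximal effect; 0% = DMSO-treated cells and -100% = media-only wells without cells; nearly all actives have a fitted effect of over 55% in size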
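750 cells/well, RPMI + 5% FBS; 2 h settle, compound pin-transfer, 48 h at 37 degrees C. CellTiter-Glo 10 min RT, luminescence. Normalized to DMSO and media-only wells.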
An asterisk follows results filed as active; i = inactive; ? = inconclusive; . = not tested or not shown; [ ] = dose if it differs, or a comment. Most compounds without a hit are left out; they make up all but 19% or so of the library. Unless noted, calls come from the whole dose curve; as a rule, active = well fitted curve in the direction sought with a large enough effect; inconclusive = small, poorly fitted or top-dose-only effect, or another doubt; inactive = no such curve, though single readings can be large; an effect the other way counts as inactive or inconclusive. Unless noted, % is set by controls: 0 for no effect and ±100 for the full control effect.

SMILES | DT40 TDP1 CPT | HT1080 IDH1KD tx | TDP1 cell noCPT | IL1B secr inh | HT1080NT lethal
CCCC(=O)Nc1ccc(NC(=O)CCc2ccccc2)cn1 | 16.4µM* | -6.9% | 16.4µM* | 16.0 | 2.1%
O=C(Nc1ccccc1)N1CCCC2(CCN(S(=O)(=O)c3ccccc3)CC2)C1 | 1.4% | . | -25.3% | . | .
O=C(O)CSc1c(-c2ccccc2)c2cc(Cl)ccc2[nH]c1=O | -3.6% | -0.6% | -4.0% | 10.1 | -0.6%
O=C(Nc1ccccc1)OCC1COC(c2ccccc2)(c2ccccc2)O1 (stereo not given) | 1.5% | 10.7% | -2.4% | -69.0* | -0.8%
COc1ccc(-c2cc3ccc(O)c(CN4CCCC(C)C4)c3oc2=O)cc1 (stereo not given) | ? | . | 16.4µM* | . | .
S=C(Nc1ccc(Br)cc1Cl)N1CCN(c2ccccn2)CC1 | 3.4% | -9.9% | 9.2% | i | 5.4%
O=C(OCC(=O)N1CCN(C(=O)c2ccco2)CC1)c1ccccc1NCCO | -9.5% | -4.6% | 1.6% | -10.7 | 0.6%
CCc1nc(SCC(=O)N2c3ccccc3Sc3ccccc32)c2ccccc2n1 | ? | 8.8% | 14.6µM* | ? | 2.4%
Cc1ccc(S(=O)(=O)c2cn(Cc3ccccc3F)c3cc4c(cc3c2=O)OCO4)cc1 | 5.8µM* | . | ? | . | .
C[C@H]1CN([C@@H](C)CO)S(=O)(=O)c2ccc(Br)cc2O[C@@H]1CN(C)Cc1cccc(F)c1 | 16.4µM* | -22.8% | 16.4µM* | -26.5 | ?
COc1ccc(CCN(C)CC(O)COc2c(C)ccc(C)c2C)cc1OC (stereo not given) | ? | -28.6% | ? | ? | -22.2%
C/C(=N/NC(=O)CN1CCN(Cc2ccccc2)CC1)c1ccc([N+](=O)[O-])cc1 | 4.4% | -2.9% | ? | -5.8 | -2.2%
Cc1c(N/N=C(\C#N)C(=O)c2ccccc2)c(=O)n(-c2ccccc2)n1C | 2.91µM* | ? | 3.26µM* | 106.5 | -21.7%
O=C(NCCN1CCN(c2ccc([N+](=O)[O-])cc2)CC1)NCc1ccccc1 | ? | -15.6% | 8.2µM* | -15.9 | -7.1%
CN(C)C1CCCCC=CC(=O)NC1 (stereo not given) | -2.2% | -0.7% | 21.4% | 0.0 | -0.2%
COc1cccc(CNCCSc2nnnn2C)c1OCc1ccc(F)cc1 | ? | . | 20.6µM* | . | .
COc1ccccc1CNC(=O)C1(C)CCN1Cc1ccc2ccccc2c1 (stereo not given) | -94.5% | ? | -97.6% | -10.4 | ?
Cc1cc(C)nc(-n2nc(C)cc2NC(=O)CNC(C)c2ccccc2)n1 (stereo not given) | ? | 5.5% | 20.6µM* | 9.6 | 8.5%
COc1cccc(CNC(=O)Cn2c(=O)oc3cc(S(=O)(=O)N4CCCC4)ccc32)c1 | ? | . | 23.1µM* | . | .
COc1ccc(Cl)cc1-n1nnc(-c2nc(-c3ccc4c(c3)OCO4)no2)c1C | 1.2% | . | -8.2% | . | .
CCC(O)C1CCN(C(=O)c2cc(COc3ccc4ncccc4c3)on2)CC1 (stereo not given) | 4.11µM* | -23.7% | 3.66µM* | -10.8 | ?
CCOc1ccc(C(=O)Nc2sc3c(c2C(=O)OC)CC(C)(C)NC3(C)C)cc1 | ? | -15.6% | 16.4µM* | -15.7 | -15.2%
CCCOc1ccc(/C=C/C(=O)OCC(=O)N(C)c2c(N)n(Cc3ccccc3)c(=O)[nH]c2=O)cc1OCC | ? | -2.7% | 16.4µM* | 4.8 | 1.6%
CC(=O)OCC1OC(n2c(Br)nc3c(=O)[nH]c(N)nc32)C(OC(C)=O)C1OC(C)=O (stereo not given) | 11.4% | . | 22.2% | . | .
Cc1cnc(C)c(-c2cccc3c2OC(CNC(=O)c2cc(C)on2)C3)n1 (stereo not given) | -0.6%[9.04 µM] | . | -6.8% | . | .
SMILES | DT40 TDP1 CPT | HT1080 IDH1KD tx | TDP1 cell noCPT | IL1B secr inh | HT1080NT lethal
CN(C)C(=S)NC(=S)Nc1ccc2ccccc2c1 | ? | -28.7% | ? | 46.2 | 2.4%
CN(C)CCC(C(=O)c1ccccc1)c1ccccn1 (stereo not given) | 2.3% | -2.2% | 7.4% | 8.6 | -5.9%
COc1ccc(C(=O)NCc2nc(-c3cccc(C)c3)no2)cc1OC | ? | . | 16.4µM* | . | .
Cc1ccc(NC(=O)CN2C(=O)CC(c3ccc(C)c(C)c3)=Nc3ccccc32)cc1 | 20.6µM* | . | 18.4µM* | . | .
COc1ccc(Cc2nnc(SCC(=O)c3ccc4c(c3)NC(=O)CO4)o2)cc1 | 0.4% | -0.2% | -0.6% | 4.2 | 1.6%
O=C(NC(=S)N1CCN(c2ccc(F)cc2)CC1)c1ccccc1 | ? | -3.0% | 20.6µM* | -9.3 | -16.5%
COc1ccc(-c2noc(CN(C(=O)COc3cc(C)c(Br)c(C)c3)C(C)C)n2)cc1 | 18.4µM* | . | 23.1µM* | . | .
O=C(O)c1cc(=O)c2ccc(Cl)cc2[nH]1 | 15.4% | . | 16.1% | . | .
CCn1c(C(=O)O)c(CC(=O)Nc2ccc(Br)cc2C)c2ccccc21 | -15.6% | -12.6% | 25.8% | 36.9 | -17.5%
Cc1nc(Oc2ccccc2)c2ccccc2n1 | -22.9% | -20.3% | ? | ? | ?
C[C@@H](NC(=O)[C@@H]1CCCN1C(=O)[C@@H]1CCCN1C(=O)OC(C)(C)C)c1ccccc1 | -7.9% | 15.7% | -14.8% | 0.0 | 9.1%
O=S(=O)(c1ccccc1)N1N=C(c2ccc(O)cc2)CC1c1ccco1 (stereo not given) | 8.2µM* | -1.4% | 7.31µM* | 20.3 | 0.1%
COc1ccc2[nH]c(=O)c(CN(c3ccccc3OC)S(=O)(=O)c3ccccc3)cc2c1 | 16.4µM* | -16.2% | 14.6µM* | -25.6 | -15.3%
Cc1ccc([C@H]2N[C@]3(CCCN(Cc4ccc(Br)cc4)C3=O)[C@H]3C(=O)N(Cc4ccccc4)C(=O)[C@@H]23)cc1 | 20.6µM* | -29.2% | 29.1µM* | -15.0 | -16.2%
COc1ccc(-c2ccc(=O)n(Cc3cccc(Cl)c3)n2)cc1 | ? | -14.2% | ? | -51.1* | -10.2%
Cc1cc(C(=O)COC(=O)c2cccc(S(=O)(=O)N(C)C)c2)c(C)n1CC1CCCO1 (stereo not given) | 16.4µM* | -18.8% | ? | 9.7 | 6.2%
Cn1cc([N+](=O)[O-])c(C(=O)Nc2ccc3nc(-c4ccccc4)[nH]c3c2)n1 | ? | ? | 18.4µM* | 59.0 | ?
Cc1ccccc1-c1n[nH]nc1C1=CC(=O)C[C@H](c2ccc(F)cc2)C1 | -21.5% | -12.8% | ? | ? | -8.0%
COc1ccc(-c2cccc(C3CC=CC4C3C(=O)N(Cc3ccccc3)C4c3ccc(OC)c(Cl)c3)c2)cc1 (stereo not given) | 20.6µM* | -11.5% | 13µM* | 32.9 | -12.7%
